Among all 2,100 compounds or so, about 760 (36%) were called active. A selection follows. Values without a mark were called inactive.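 How the source made its calls: active means thallium-flux fluorescence traces judged by eye to show enhanced or reduced glutamate response, manual score 1 or -1, so both directions (some results past the limit were not filed as active); inactive means the rest, including fluorescent or raised-baseline compounds.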
Assay: thallium influx changes without GIRK channels – cell-based, HEK-293 rmGlu8, no GIRK, thallium flux, counter-screen for GIRK activator project, confirmation (AID 623868);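 further: extra codes mark interference with 3 for fluorescent and 4 for baseline rise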
Details: thallium flux fluorescence, at 10 µM, actives lie on both sides, codes: 1 enhancer, -1 blocker, 0 none, thallium stimulus containing EC20 glutamate

Row | Structure (SMILES) | manual score
1 | COc1ccc(NC2=NC(=S)N(c3ccccc3C)C23CCCCC3)cc1 | 1 (active)
2 | CCOc1cc(N2CCOCC2)c(OCC)cc1NC(=O)COC(=O)CCc1c[nH]c2ccccc12 | 0
3 | CCC1c2ccc(C)n2CCN1C(=O)Nc1ccccc1C(=O)OC (stereo unspecified) | 0
4 | COc1cc(-c2nnc(CSc3nc4ccccc4s3)o2)cc(OC)c1OC | 0
5 | CCc1nnc(NC(=O)CSc2nnc(-c3c[nH]c4ccccc34)n2CC)s1 | 0
6 | CCOC(=O)Cc1csc(NC(=S)NC(=O)C(C)(C)C)n1 | 1 (active)
7 | CC1CCN(c2c([N+](=O)[O-])c(=O)oc3ccccc23)CC1 | 0
8 | Cc1cc(C)c2[nH]c(=S)cc(C)c2c1 | 1 (active)
9 | CCN(CC)C(=O)COc1ccc2oc(C)c(C(=O)OC)c2c1 | 0
10 | CCOC(=O)c1nn(-c2ccc(F)cc2)c(C)c1C(C)=O | 0
11 | COc1ccc(Cn2c(=S)[nH]c3ccsc3c2=O)cc1 | 1 (active)
12 | Cn1c(=O)c(NCCO)c2c3c(cccc31)C(=O)c1ccccc1-2 | 3
13 | CC/C(=N\NC(=S)Nc1ccc(OC)cc1)c1ccc(OC(F)F)cc1 | 1 (active)
14 | O=S(=O)(Nc1ccccc1N1CCCCC1)c1ccc(Cl)s1 | 1 (active)
15 | Brc1ccc(-c2nnc3c4ccccc4nc(N4CCOCC4)n23)cc1 | 0
16 | COc1ccc(C(CCNCc2ccccc2F)c2ccc(F)cc2)cc1 (stereo unspecified) | 0
17 | COCCCNCCCOc1ccc(Cl)cc1Br | 0
18 | CCOc1cc(C2NN=C(c3ccc(C)cc3)S2)ccc1O (stereo unspecified) | 1 (active)
19 | CCOc1ccc(NC(=O)Cn2nnc(-c3ccccc3F)n2)cc1 | 0
20 | CCCc1cc(=O)n2[nH]c(-c3ccc(Br)cc3)cc2n1 | 0
21 | S=c1[nH]nc(-c2ccco2)n1/N=C/c1ccc(Br)s1 | 1 (active)
22 | CN(C)S(=O)(=O)c1cc(NC(=O)COC(=O)c2ccc3c(c2)OCO3)ccc1Cl | 0
23 | CC1CCN(c2ncccc2C(=O)O)CC1 | 0
24 | O=C(Nc1cccc(Cl)c1)Nc1nccs1 | 0

Row | Structure (SMILES) | manual score
25 | CCC(C)n1c(=S)[nH]c2c(sc3ccc([N+](=O)[O-])cc32)c1=O (stereo unspecified) | 1 (active)
26 | CCC/C(=N/NC(=O)c1csc(C)c1C)c1ccc(Cl)s1 | 0
27 | Cc1ccccc1C(=O)Nc1nc(=S)ss1 | 1 (active)
28 | O=C(NN=c1c(=O)c2ccccc2c1=O)c1ccccc1 | 1 (active)
29 | OC(CN1C2=NCCCN2c2ccccc21)c1ccc(Br)cc1 (stereo unspecified) | 0
30 | CCOC(=O)C(CCCCOc1cccc(CC)c1)C(=O)OCC | 0
31 | O=C(Nc1ccc(Br)cc1)C1CCC(=O)N1Cc1ccccc1Cl (stereo unspecified) | 0
32 | Cc1ccc(SC(C)C(=O)Nc2ccc(S(=O)(=O)N3CCOCC3)cc2)cc1 (stereo unspecified) | 0
33 | COc1cccc(NC(=O)NCCCSC2CCCCC2)c1 | 0
34 | Cc1ccc(-c2c(C)sc(NC(=O)C3C4CCC(O4)C3C(=O)O)c2C(=O)OC(C)C)cc1 (stereo unspecified) | 0
35 | COc1ccccc1NC(=O)C(=O)NNC(=O)c1ccco1 | 1 (active)
36 | Cc1ccc(Cn2c(SCC(=O)NCC3CCCO3)nc3c(sc4ccccc43)c2=O)cc1 (stereo unspecified) | 0
37 | O=C(c1csc2c1CCCC2)N1CCN(c2ccc(F)cc2)CC1 | 0
38 | O=S(=O)(Nc1cc(Cl)ccc1N1CCCCC1)c1cccs1 | 1 (active)
39 | Cc1ccccc1-n1c(SCc2ccccn2)nc2n[nH]c(C)c2c1=N | 0
40 | CC(C)Sc1oc(-c2ccco2)nc1S(=O)(=O)c1ccccc1 | 0
41 | CCOCc1c(C(=O)OCC(=O)Nc2ccc(C)c(S(=O)(=O)N(C)C)c2)oc2ccccc12 | 0
42 | COC(=O)c1sccc1NC(=O)CSc1ccccc1NS(=O)(=O)c1cc(Cl)ccc1Cl | 1 (active)
43 | CCOC(=O)c1c(-c2ccc(C)o2)csc1NC(=S)NC(=O)c1cccs1 | 0
44 | C=CCSc1nc2sc3c(c2c(=O)n1CC)CCc1ccccc1-3 | 1 (active)
45 | CCCn1c(=O)c2ccccc2n2c(SCCOc3ccccc3F)nnc12 | -0.5
46 | Cc1[nH]c2ccccc2c1CN1CCc2ccccc2C1 | 0
47 | Cc1ccsc1/C=N/NC(=O)c1sccc1C | 1 (active)
48 | CCNC(=S)N/N=C/c1c(Cl)cccc1Cl | 1 (active)

Row | Structure (SMILES) | manual score
49 | CCCOc1ccc(/C=N/NC(=O)C(=O)Nc2ccccn2)cc1 | 1.5
50 | Cc1cc(NC(=O)c2ccccc2Oc2ccccc2)no1 | -1 (active)
51 | O=C(CCN1C(=O)COc2ccccc21)NCCCN1CCc2ccccc2C1 | 0
52 | CC(Nc1ccc(Br)cn1)c1cc(Cl)ccc1O (stereo unspecified) | 0
53 | COc1ccc(-c2onc(C)c2-c2ccc(C(=O)OC(C)C)o2)c(O)c1 | 0
54 | C=CCn1c(N)c(C(=O)OC(C)(C)C)c2nc3ccccc3nc21 | -1 (active)
55 | COc1ccccc1NC(=S)NCCc1ccc(Cl)cc1 | 0
56 | CCOC(=O)N1CCN(c2ccc3nnnn3n2)CC1 | 0
57 | Cc1ccc(NC(=O)COc2cccnc2[N+](=O)[O-])cc1S(=O)(=O)N1CCCCC1 | 0
58 | CCN(CC)CC(O)COCCC12CC3CC(CC(C3)C1)C2 (stereo unspecified) | 0
59 | CC(=O)c1c(N2CCCC2)[nH]c(-c2ccccc2)nc1=S | 1 (active)
60 | COC(=O)c1ccc(NC(=S)NC(=O)c2cc(-c3ccccc3)nc3ccccc23)cc1 | 1 (active)
61 | O=C(Nc1cccs1)Nc1c(F)c(F)c(F)c(F)c1F | 0
62 | CCN(CC)CCN1C(=O)c2oc3ccccc3c(=O)c2C1c1ccc(C)cc1 (stereo unspecified) | 0
63 | Cc1ccc(C2CC2C(=O)NNC(=S)Nc2cccc(C)c2)cc1 (stereo unspecified) | 1 (active)
64 | Cc1ccc(OCC(O)Cn2c(=N)n(CCN3CCCCC3)c3ccccc32)cc1 (stereo unspecified) | 0
65 | Oc1ccccc1CNc1ccc(Br)cn1 | 0
66 | O=C(CC(=O)Nc1ccccn1)Nc1ccccn1 | 0
67 | Cc1cc2c(cc1C)C(=O)NC(C)(C)C2 | 0
68 | CCC(Sc1ccc2nnc(-c3ccc(F)cc3)n2n1)C(=O)OC (stereo unspecified) | -1 (active)
69 | O=C1NC(=O)/C(=C\c2ccccc2Oc2ccc(F)c(F)c2)S1 | 0
70 | CC1CC2=C(CC1/C=N/NC(N)=S)C(C)(C)CCC2 (stereo unspecified) | 0
71 | CCc1nc(SCC(=O)Nc2nnc(CC)s2)c2c(C)c(C)sc2n1 | 1 (active)
